Test results as given in PubChem BioAssay (NCATS).
Records with an inconclusive call do not appear. A number with no mark means an inactive call. Active and inactive are the calls of the source. Calls follow the shape of the dose curve; as a rule, active = well fitted cell-killing curve with a large enough effect; inconclusive = small, poorly fitted or top-dose-only effect, or effect the other way; inactive = no such curve, though single readings can be large or run the other way.

Experiments:
[1] = Viability qHTS for spleen associated tyrosine kinase inhibitor (SYKi) naive MV4-11 cells (AID 1963823); also: nearly all actives have a fitted effect of over 40% in size
Summary of the method: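 CellTiter-Glo luminescence, 10 min room-temperature incubation, gave viability. Cells: naive MV4-11 (500/well), treated 72 hr at 37 C, 5% CO2.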

[2] = Viability qHTS for spleen associated tyrosine kinase inhibitor (SYKi) drug resistant MV4-11 cells (AID 1963824); also: nearly all actives have a fitted effect of over 35% in size
Summary of the method: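 SYK-inhibitor-resistant MV4-11 AML cells were seeded at 500 per well onto compound and cultured 72 hours (37 °C, 5% CO2). CellTiter-Glo was then added, and after 10 min at room temperature, luminescence gave viability.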
Potency is read from the fitted curve at half-maximal effect.

SMILES | Potency [1] | Potency [2] | viability (% of control) [1] | viability, % of control [2]
CC1=CC(=O)CC(C)(C)C1/C=C/C(C)O[C@@H]1O[C@H](CO)[C@@H](O)[C@H](O)[C@H]1O[C@@H]1OC[C@](O)(CO)[C@H]1O (some centres not stated) | inactive | inactive |  | 
C=C1CC[C@H]2[C@@](C)(CCC(O)[C@@]2(C)CO)[C@@H]1/C=C/C(=C\C(=O)O)C(=O)O (some centres not stated) | inactive | inactive |  | 
C=C(NC(=O)C(=C)NC(=O)c1csc(C2=NC3c4csc(n4)C4NC(=O)c5csc(n5)C(C(C)(O)C(C)O)NC(=O)C5CSC(=N5)/C(=C/C)NC(=O)C(C(C)O)NC(=O)c5csc(n5)C3(CC2)NC(=O)C(C)NC(=O)C(=C)NC(=O)C(C)NC(=O)C(C(C)CC)NC2C=Cc3c(C(C)O)cc(nc3C2O)C(=O)OC4C)n1)C(N)=O (configuration not stated) | 1300 nM (active) | 580 nM (active) |  | 
COc1ccccc1OCCNCC(O)CCOc1cccc2[nH]c3ccccc3c12 (configuration not stated) | 9200 nM (active) | 9200 nM (active) |  | 
CCC(C)C(=O)OC1CC(O)C23C4OCC5(C(O)CC2C1(C)C(O)O4)C3C(=O)CC1(C)C(c2ccoc2)CC2OC215 (configuration not stated) | 893 nM (active) | 563 nM (active) |  | 
Cc1cc(O)c(C(C)C)cc1O[C@@H]1O[C@H](CO)[C@@H](O)[C@H](O)[C@H]1O | inactive | inactive |  | 
O=C(OC[C@H]1O[C@H](O[C@]2(CO)O[C@H](CO)[C@@H](O)[C@@H]2O)[C@H](O)[C@@H](O)[C@@H]1O)c1ccc(O)cc1 | inactive | inactive |  | 
C[C@@H]1O[C@@H](O[C@H]2[C@H](O[C@H]3[C@H](O[C@H]4CC[C@@]5(C)C(CC[C@]6(C)C5CC=C5[C@@H]7CC(C)(C)C[C@@H](O)[C@]7(C)CC[C@]56C)[C@@]4(C)CO)O[C@H](C(=O)O)[C@@H](O)[C@@H]3O)OC[C@H](O)[C@@H]2O)[C@H](O)[C@H](O)[C@H]1O (some centres not stated) |  |  | 76.2% [at 9.25 µM] | 84.4% [at 9.25 µM]
C=C1C(=O)OC2/C=C(\CO)CC/C=C(\C=O)CC(OC(=O)CC(C)C)C12 (configuration not stated) | 2270 nM (active) | 2020 nM (active) |  | 
CCN(CC)CCCS(=O)(=O)N[C@H](CCc1ccccc1)c1nc(Cc2ccc(Br)cc2)no1 | 20600 nM (active) | 20600 nM (active) |  | 
CC(C)(F)CC(NC(c1ccc(-c2ccc(S(C)(=O)=O)cc2)cc1)C(F)(F)F)C(=O)NC1(C#N)CC1 (configuration not stated) | inactive | 3660 nM (active) |  | 
C=C(C)C1CCC(C)C12CC(O)C1(C)OC1C2OC(=O)C(N)CCC(=O)O (configuration not stated) | inactive | inactive |  | 
CCCCC(=O)N(Cc1ccc(-c2ccccc2-c2nn[nH]n2)cc1)C(C(=O)O)C(C)C (configuration not stated) | inactive | inactive |  | 
CC(C)S(=O)(=O)c1ccc2nccc(Nc3ccc4scnc4c3)c2c1 | 8200 nM (active) | 16400 nM (active) |  | 
O=C(NCc1ccc(OC(F)(F)F)cc1)C1c2ccccc2C(=O)N1C1CCOCC1 (configuration not stated) | inactive | inactive |  | 
C=C1C(=O)O[C@@H]2/C=C(\CO)CC/C=C(/C=O)C[C@@H](O)[C@@H]12 | 3660 nM (active) | 2060 nM (active) |  | 
C=C(C(=O)O)C1CCC2(C)CCCC(C)(O)C2C1 (configuration not stated) | inactive | inactive |  | 
CC1CCC2C(C)(C)C(O)CCC2(C)C12Cc1c(O)cc3c(c1O2)CN(C(CCCN=C(N)N)C(=O)O)C3=O (configuration not stated) | 3170 nM (active) | 5630 nM (active) |  | 
C[C@@H]1CC[C@]2(C(=O)O)CC[C@]3(C)C(=CCC4[C@]5(C)C(CC[C@]43C)C(C)(C)[C@@H](O)[C@H](O)[C@@H]5O)C2[C@]1(C)O (some centres not stated) | inactive | inactive |  | 
CC(C)n1cc(-c2ccc(Oc3ccccc3)cc2)c2c(N)ncnc21 | 92 nM (active) | 206 nM (active) |  | 
Cc1cc(-c2cnc(N)c3c(-c4ccc5scnc5c4)csc23)n(C)n1 | 1300 nM (active) | 2590 nM (active) |  | 
c1cc(NCCc2c[nH]c3ccccc23)cc(Nc2ccncc2)c1 | 580 nM (active) | 651 nM (active) |  | 
O=C(O)CCc1cccc(O)c1O[C@@H]1O[C@H](CO)[C@@H](O)[C@H](O)[C@H]1O | inactive | inactive |  | 
C/C(=C\CO[C@@H]1O[C@H](CO[C@H]2OC[C@](O)(CO)[C@H]2O)[C@@H](O)[C@H](O)[C@H]1O)C(C)(C)O | inactive | inactive |  | 
NC(=O)[C@H]1CCCCc2c1[nH]c1ccc(Cl)cc21 | inactive | inactive |  | 
COc1cc(O[C@@H]2O[C@H](CO)[C@@H](O)[C@H](O)[C@H]2O)c(CCC(=O)OC[C@H]2O[C@@H](Oc3cc(OC)c(C4OC(=O)C(C)(O)C4O)cc3CCC(=O)O)[C@H](O)[C@@H](O)[C@@H]2O)cc1C1OC(=O)C(C)(O)C1O (some centres not stated) |  |  | 77% [at 9.25 µM] | 81.1% [at 9.25 µM]
